GPT2 inhibitor: inhibitors of human GPT2 alanine aminotransferase; Recombinant GPT2, coupled pyruvate oxidase/HRP Amplex Red fluorescence; Q8TD30; Potency, µM (titrated, usually from 57.7 µM), for the others: at the top dose activity change, negative = inhibition, most hits filed as inhibitors; AID 1671188; hit rate 0.25% among 100,000; note: % is set by controls: 0 for no effect and ±100 for the full control effect; nearly all actives have a fitted effect of over 60% in size
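Fluorescence of coupled pyruvate oxidase/HRP/Amplex Red system (50uM Amplex, 30 min, dark) reports pyruvate formed by GPT2. Enzyme reaction: 10ng/uL GPT2, 2mM L-alanine, 250uM a-KG, 30 min room temperature, pH 7.5; 50uM AOA control.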
NIH3T3 tox: NIH 3T3 cell cytotoxicity; AID 1345082; Potency, µM (series often up to 96.7 µM), without a hit: at the top dose activity change, negative = cytotoxicity, most hits filed as inhibitors; hit rate 4.3% among 94,000; NIH 3T3 viability, CellTiter-Glo ATP luminescence, 48-72 h; note: % is set by controls: 0 for no effect and ±100 for the full control effect; nearly all actives have a fitted effect of over 55% in size
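Viability of NIH 3T3 cells after 48 or 72 hr compound treatment at 37 °C was assessed by CellTiter-Glo, with luminescence imaged following a 10 min room-temperature step.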
hNpr1 antagonist: human Npr1 receptor antagonism; P16066; HEK293 hNpr1 GloSensor cGMP, ANP-stimulated luminescence; Potency, µM (highest dose often 46.3 µM), without a hit: top-dose activity change, negative = inhibition, usual class: inhibitors; hit rate 1.6% among 76,000; calls by dose curve; note: % is set by controls: 0 for no effect and ±100 for the full control effect; nearly all actives have a fitted effect of over 60% in size
Target sequence (P16066 whole entry, looked up): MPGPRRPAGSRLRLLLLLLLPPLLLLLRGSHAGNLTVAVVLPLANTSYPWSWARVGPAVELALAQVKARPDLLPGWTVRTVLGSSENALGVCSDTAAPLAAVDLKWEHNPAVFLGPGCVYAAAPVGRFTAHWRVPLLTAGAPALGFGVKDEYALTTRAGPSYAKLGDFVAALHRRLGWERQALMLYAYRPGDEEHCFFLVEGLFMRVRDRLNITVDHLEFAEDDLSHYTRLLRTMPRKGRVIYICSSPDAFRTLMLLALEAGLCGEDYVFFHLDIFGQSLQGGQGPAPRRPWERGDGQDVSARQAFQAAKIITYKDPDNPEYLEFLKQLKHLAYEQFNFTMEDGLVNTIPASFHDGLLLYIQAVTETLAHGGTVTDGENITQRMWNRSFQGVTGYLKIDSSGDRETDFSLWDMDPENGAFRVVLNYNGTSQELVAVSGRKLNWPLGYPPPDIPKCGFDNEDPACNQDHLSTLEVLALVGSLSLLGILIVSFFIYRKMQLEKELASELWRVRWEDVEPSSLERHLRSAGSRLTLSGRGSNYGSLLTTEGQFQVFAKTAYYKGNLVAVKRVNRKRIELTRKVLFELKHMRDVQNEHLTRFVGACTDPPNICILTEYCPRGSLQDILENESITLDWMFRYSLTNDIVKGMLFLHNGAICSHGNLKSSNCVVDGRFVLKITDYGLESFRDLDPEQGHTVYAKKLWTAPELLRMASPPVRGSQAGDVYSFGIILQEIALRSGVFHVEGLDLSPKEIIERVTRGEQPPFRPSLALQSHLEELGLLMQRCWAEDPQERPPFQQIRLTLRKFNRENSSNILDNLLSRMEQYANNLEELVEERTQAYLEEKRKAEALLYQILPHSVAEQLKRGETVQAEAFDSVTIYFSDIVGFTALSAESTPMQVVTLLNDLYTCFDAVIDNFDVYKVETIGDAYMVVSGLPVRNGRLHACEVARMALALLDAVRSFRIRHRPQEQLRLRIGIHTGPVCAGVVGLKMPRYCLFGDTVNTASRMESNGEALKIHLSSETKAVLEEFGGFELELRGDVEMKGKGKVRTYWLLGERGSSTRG
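Compound pre-incubated 30 min at room temperature on GloSensor-loaded HEK293 cells stably carrying hNpr1 and the pGS-40F cGMP biosensor. Stimulation uses hNppA at 0.1 nM final; luminescence is taken at baseline and 20 min post-agonist.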
FLuc inh: blocks purified firefly luciferase enzyme activity; purified P. pyralis luciferase, luminescence, biochemical; Potency, µM (doses to about 115 µM), actives largely listed as inhibitors; hit rate 2.5% among 76,000; AID 1347043; note: % is set by controls: 0 for no effect and ±100 for the full control effect; nearly all actives have a fitted effect of over 65% in size
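Biochemical qHTS: compound (6-point titration) added to 10uM D-luciferin plus 10uM ATP in Tris acetate pH 7.5 buffer with Mg, Tween-20 and BSA, then purified enzyme at 10nM; light output imaged.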
HEK cytotox: kills HEK 293 cells | HEK 293 viability, ATP luminescence (CellTiter-Glo), 48-72 h | Potency, µM (highest dose often 115 µM), without a hit: at the highest dose activity change, negative = cytotoxicity, usual class: inhibitors | hit rate 6.6% among 94,000; note: % is set by controls: 0 for no effect and ±100 for the full control effect; nearly all actives have a fitted effect of over 60% in size
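Read-out: CellTiter-Glo ATP luminescence. Cells: HEK 293, 250 cells/well. Exposure: 48 or 72 hr, 37 degree Celsius.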
NPR1 antag cnf: hNpr1 antagonism, confirmation assay | shares compounds with hNpr1 antagonist | HEK293 hNpr1 cGMP GloSensor luminescence, ANP-stimulated | Potency, µM (doses to about 57.6 µM), for the others: at the highest dose activity change, negative = inhibition, hits mostly inhibitors | hit rate 76% among 1,400; calls by dose curve; note: nearly all actives have a fitted effect of over 70% in size
NPR2 antag: hNpr2 antagonism, selectivity versus Npr1; AID 1347046; Potency, µM (titrated, usually from 57.6 µM), for inactives: at the highest dose activity change, negative = inhibition, usual class: inhibitors; HEK293 hNpr2 GloSensor cGMP luminescence, CNP-stimulated; hit rate 67% among 1,400; shares compounds with hNpr1 antagonist; calls by dose curve; note: nearly all actives have a fitted effect of over 70% in size
FLuc inh counter: counter-screen for Npr1 antagonists: firefly luciferase inhibitors. shares compounds with hNpr1 antagonist. purified FLuc enzyme, luminescence, Km substrate. Potency, µM (doses to about 57.6 µM), without a hit: at the highest dose activity change, negative = inhibition, hits mostly inhibitors. hit rate 0.7% among 1,400. AID 1347047; note: 0% is about no effect
GloSensor cGMP: reduces cGMP signal in GloSensor control cells. Potency, µM (top dose mostly 57.6 µM), for the others: at the top dose activity change, negative = inhibition, usual class: inhibitors. hit rate 69% among 1,400. HEK293 GloSensor cGMP, SNP-stimulated, luminescence. shares compounds with hNpr1 antagonist; calls by dose curve; note: % is set by controls: 0 for no effect and ±100 for the full control effect; nearly all actives have a fitted effect of over 70% in size
Active calls of the source: *; i = inactive; ? = inconclusive; . = no result given; [ ] = another dose, or the depositor's remark. This is a sample that favours compounds with a hit; in the whole collection about 10% have one here. Unless noted, calls come from the whole dose curve; as a rule, active = well fitted curve in the direction sought with a large enough effect; inconclusive = small, poorly fitted or top-dose-only effect, or another doubt; inactive = no such curve, though single readings can be large; an effect the other way counts as inactive or inconclusive. Potency is the fitted concentration of half-maximal effect.

SMILES	GPT2 inhibitor	NIH3T3 tox	hNpr1 antagonist	FLuc inh	HEK cytotox	NPR1 antag cnf	NPR2 antag	FLuc inh counter	GloSensor cGMP
O=C(CC(c1ccccc1)c1ccccc1Cl)N1CCCC1 (stereo not given)	-7.8%	-22.7%	-4.2%	i	-19.9%	.	.	.	.
COc1cc(OC)c(NC(=O)Cn2c(N(C)Cc3ccccc3)nc(C)cc2=O)cc1Cl	i	?	10µM*	i	22.4µM*	21.7µM*	21.7µM*	-2.3%	19.3µM*
CCn1ccnc1CN1CCCC(CO)(Cc2cccc(Cl)c2)C1 (stereo not given)	4.0%	?	-16.4%	i	?	.	.	.	.
COc1ccc(C(=O)N2CCC3(CC2)CC(=O)Nc2ccccc2O3)cc1	?	-16.7%	12.6µM*	i	-25.8%	21.7µM*	21.7µM*	0.4%	21.7µM*
Cc1cccc(C)c1-c1cc(C(=O)NCCCc2ccccc2)c2cnn(C)c2n1	2.7%	?	.	.	?	.	.	.	.
COc1ccccc1CN1CCCn2nc(C)c(-c3cccnc3N3CCOCC3)c21	i	?	-16.0%[70.6 µM]	i	?	.	.	.	.
NC(=O)c1cccnc1OC1CCN(CCc2ccccc2)CC1	i	-5.6%	-12.6%	i	-0.5%	.	.	.	.
COCc1cc(N2CCc3onc(-c4cccc5ccccc45)c3C2)ncn1	i	?	12.6µM*	i	35.5µM*	21.7µM*	?	-0.3%	24.3µM*
CC(C)CNC(=O)c1nc2sccn2c1-c1cccnc1	0.9%[88.5 µM]	-19.7%[138 µM]	.	.	-1.3%[172 µM]	.	.	.	.
COc1ccc(C(=O)N2CCC3(CC2)N=C(c2cccc(Br)c2)NO3)c(OC)c1	3.7%	?	11.2µM*	i	?	24.3µM*	24.3µM*	5.9%	21.7µM*
CC(=O)N1CCc2cc(S(=O)(=O)NCCCC(=O)N3CCC(CCOc4ccccc4)C3)ccc21 (stereo not given)	2.8%	?	5.62µM*	i	?	5.44µM*	6.11µM*	7.5%	4.85µM*
COc1cc2c(cc1OC)C(CNC(=O)c1ccc(C)cc1)N(C(=O)Nc1ccccc1F)CC2 (stereo not given)	i	-8.9%	-1.0%	i	?	.	.	.	.
COc1ccc(CNC(=O)[C@H]2CNC[C@H](C(=O)N3CCCC3)C2)c(F)c1F	i	1.0%	1.9%	i	-1.2%	.	.	.	.
O=C(Nc1ccc(F)cc1)c1cc2n(n1)CC(c1ccc(Br)cc1)OC2 (stereo not given)	i	?	11.2µM*	i	?	?	?	-0.4%	?
Cc1noc(-c2ccco2)c1C(=O)NCc1cccc2ccccc12	?	?	12.6µM*	i	?	24.3µM*	?	2.7%	30.6µM*
CNC(=O)c1cc(C2CC2)nc2c1c(C1CCN(C(=O)c3ccncc3)CC1)nn2C	.	4.8%	.	.	i	.	.	.	.
O=C(CCCc1c[nH]c2ccccc12)N1CCC(c2noc(COc3ccc(F)cc3)n2)CC1	-11.2%	?	11.2µM*	i	?	21.7µM*	24.3µM*	3.2%	17.2µM*
CN(C)C[C@H]1O[C@H](Cc2cc(-c3cccc(O)c3)on2)CC[C@@H]1O	i	-8.9%[174 µM]	28.2µM*	i	-28.9%[172 µM]	?	-18.9%[86.2 µM]	-15.8%[86.2 µM]	?
Clc1cnccc1CN1CCNc2cnc(Oc3ccccc3)cc2C1	i	?	3.98µM*	i	89.1µM*	6.27µM*	8.86µM*	3.1%[86.2 µM]	4.98µM*
O=C(c1cccc(F)c1)N1CC(Oc2ccc(-c3noc(C4CCOCC4)n3)cc2)C1	2.1%	?	6.31µM*	i	?	4.32µM*	5.44µM*	-6.2%	3.43µM*
COc1cccc([S+](=O)([O-])N2CCC3(CC2)C(=O)Nc2ccccc23)c1	?	?	12.6µM*	i	?	19.8µM*	19.8µM*	1.7%[86.2 µM]	15.7µM*
COC(=O)CNC(=O)C1CCN(C(=O)c2ccc(-c3cccs3)cc2)CC1	.	-27.7%	.	.	-12.7%	.	.	.	.
COc1ccc(CC(=O)N2CCC(Cc3nc(-c4ccc(F)cc4)no3)CC2)cc1OC	i	?	7.08µM*	i	?	3.06µM*	9.68µM*	0.6%	6.11µM*
CCc1nc2c(c(-c3ccc(O)cc3)n1)CCN(C(=O)Cc1cccc(Cl)c1)CC2	i	-9.8%	.	.	-16.2%	.	.	.	.
COc1ccc(NC(=O)c2ccc3c(c2)N(C)C2CCCCCN2C3=O)cc1OC (stereo not given)	i	?	-23.0%	i	?	.	.	.	.
SMILES	GPT2 inhibitor	NIH3T3 tox	hNpr1 antagonist	FLuc inh	HEK cytotox	NPR1 antag cnf	NPR2 antag	FLuc inh counter	GloSensor cGMP
O=C(NC1CC1)c1ccccc1OC1CN(Cc2ccncc2)C1	i	1.7%	0.1%	i	?	.	.	.	.
O=C(CCC1CCN(S(=O)(=O)c2ccc(F)cc2)CC1)NCc1nc2ccccc2[nH]1	i	-44.1%	11.2µM*	i	?	19.3µM*	21.7µM*	0.4%	15.3µM*
Cc1ccc(CN2C(=O)NC3(CCN(C(=O)c4ccc(C#N)cc4)CC3)C2=O)cc1	i	?	-6.4%	i	-29.5%	.	.	.	.
O=C(NC1CCCC1)C1c2ccccc2C(=O)N(C2CCCC2)C12CCCCC2 (stereo not given)	-4.5%	-5.9%	5.5%	i	-10.3%	.	.	.	.
CCn1nccc1C(=O)N1CCC(CCOc2ccc(F)cc2)C1 (stereo not given)	-23.3%	?	12.6µM*	i	35.5µM*	21.7µM*	24.3µM*	-2.7%	24.3µM*
Cc1ccc(C(=O)N2CCN(c3cc(-c4cccs4)[nH]n3)CC2)c(C)c1	i	7.94µM*	?	i	44.7µM*	27.3µM*	24.3µM*	3.9%	27.3µM*
C[S+](=O)([O-])Nc1cccc(-c2nc(N3CCOCC3)cc3c2CN(CC2CC2)C3=O)c1	2.8%	?	-2.3%	i	-22.2%	.	.	.	.
O=C(Nc1ccccc1)c1cc2n(n1)CC(c1ccc3c(c1)OCO3)OC2 (stereo not given)	i	?	?	?	?	.	.	.	.
CC(=O)Nc1ccc(CC(=O)N2CCc3c(nc4cc(-c5ccccc5Cl)[nH]n4c3=O)C2)cc1	i	-18.2%	-13.5%	?	-2.4%	.	.	.	.

Screening data deposited in PubChem BioAssay by National Center for Advancing Translational Sciences (NCATS).
